Our source for the outcome values is PubChem BioAssay (EPA / NIEHS).

Results filed as inconclusive are left out. The source made the active and inactive calls. Rule for the calls: active = hit-call score of the fitted dose curve at least 0.9, where 1 is the maximum; inconclusive = response in the unintended direction; inactive = score below 0.9.

The target of this assay is human Vitamin D Receptor (VDR), VDR (gene 7421) (UniProt P11473). The assay is described as follows: ATG_VDR_TRANS: Attagene TRANS-FACTORIAL HepG2 Assay for human Vitamin D Receptor (VDR) (AID 2283022). The method, then: ATG_TRANS is a cell-based, multiplexed-readout assay that uses HepG2, a human liver cell line, with measurements taken at 24 hours after chemical dosing in a 24-well plate.ATG_VDR_TRANS is one of 30 assay component(s) measured or calculated from the ATG_TRANS assay. It is designed to make measurements of mRNA induction, a form of inducible reporter, as detected with fluorescence intensity signals by Reverse transcription polymerase chain reaction (RT-PCR) and Capillary electrophoresis technology.Data from the assay component ATG_VDR_TRANS was analyzed into 1 assay endpoint. This assay endpoint, ATG_VDR_TRANS, was analyzed in the positive analysis fitting direction relative to DMSO as the negative control and baseline of activity. Using a type of inducible reporter, measures of mRNA for gain-of-signal activity can be used to understand the reporter gene at the transcription factor-level as they relate to the gene VDR. Furthermore, this assay endpoint can be referred to as a primary readout, because this assay has produced multiple assay endpoints where this one serves a reporter gene function. To generalize the intended target to other relatable targets, this assay endpoint is annotated to the nuclear receptor intended target family, where the subfamily is non-steroidal.
human Vitamin D Receptor (VDR), VDR (gene 7421), sequence (P11473 whole entry, looked up): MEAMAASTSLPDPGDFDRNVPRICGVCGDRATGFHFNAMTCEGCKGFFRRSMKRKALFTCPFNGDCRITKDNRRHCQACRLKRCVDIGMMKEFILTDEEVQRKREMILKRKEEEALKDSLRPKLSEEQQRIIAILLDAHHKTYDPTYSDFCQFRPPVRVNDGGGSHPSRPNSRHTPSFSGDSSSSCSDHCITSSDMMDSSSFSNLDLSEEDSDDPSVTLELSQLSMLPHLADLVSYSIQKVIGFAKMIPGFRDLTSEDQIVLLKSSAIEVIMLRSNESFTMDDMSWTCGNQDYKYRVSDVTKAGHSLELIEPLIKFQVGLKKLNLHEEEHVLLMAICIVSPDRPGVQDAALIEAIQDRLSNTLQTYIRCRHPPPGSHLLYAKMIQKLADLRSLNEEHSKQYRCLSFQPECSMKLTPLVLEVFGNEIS
Human liver HepG2 cells are transiently transfected with multiple reporter transcription units (MRTUs) in 6-well plates using FuGene 6 reagent (Roche; 3 ml FuGene/1 mg DNA). The MRTU constructs are regulated by a cis-regulating element (promoter). […] A major difference between the CIS and TRANS system is that in CIS activities of endogenous TFs are measured, whereas the TRANS assay evaluates changes in activities of exogenous, chimeric NR-Gal4 proteins. […] At the end of 24 hour incubation, total RNA was isolated using TriZol reagent (Invitrogen). The isolated RNA is then reverse-transcribed using oligo(dT) primer and Mo-MLV reverse transcriptase (Invitrogen) with DNAse I (Ambion) treatment for 30 min. The one-tenth of the produced cDNA was amplified by PCR using Taq DNA polymerase (Invitrogen) and two reporter sequence-specific primers. The PCR products were fluorescently labeled by primer extension with 6-arboxyfluorescein (6-FAM) 5'-labeled reporter sequence-specific primer (2 min at 95 C, 20 s at 68 C and 10 min at 72 C) and these products were digested with 5U of HpaI (New England Biolabs) for 2h at 37 C. The fragments were purified using Qiaquick PCR columns (Qiagen), analyzed on an ABI 3130xL genetic analyzer (Applied Biosystems) with peak positions identified by using a set of X-rhodamine (ROX)-labeled MapMarker1000 molecular weight standards (BioVentures). The raw capillary electrophoresis data was processed using Attagraph software (Attagene).
As to `O=C(O)c1cc(Cl)cc(Cl)c1O`, the compound was called inactive.
Next, `CCCCC(CC)COC(=O)CS` (stereo not given): “inactive”; `C=CCOC(=O)C(=C)C`: “inactive”.
Under `CO[Si](CCCNCCN)(OC)OC` stands “inactive”.
Under `COC(=O)c1ccccc1` stands “inactive”; under `CNC[C@H](O)[C@@H](O)[C@H](O)[C@H](O)CO`, “inactive”.
As to `CCCCCC1CCCC(=O)O1` (stereo not given), the call was inactive.
With `CCOc1ccc2c(c1)C(C)CC(C)(C)N2` (stereo not given), the outcome was inactive.
Consider `CC(C)(C)NC(=O)[C@@H]1CN(Cc2cccnc2)CCN1C[C@@H](O)C[C@@H](Cc1ccccc1)C(=O)N[C@H]1c2ccccc2C[C@H]1O`, for which the outcome was inactive.
Regarding `CC(C)CC(=O)CC(C)C`, the compound was called inactive.
Under `CCCCOC(=O)COc1ccc(Cl)cc1Cl` stands “inactive”; under `C=CN1CCCCCC1=O`, “inactive”.
Turning to `C[Si](C)(C)O[Si](C)(C)O[Si](C)(C)C`, the compound was called inactive.
As to `O=C(c1ccccc1)c1ccccc1O`, the compound was called inactive.
For the compound `CCCCCCC(O)CCCCCCCCCCC(=O)OC` (stereo not given), the result was inactive.
Take `O=C1NC(=O)C2CC=CCC12` (stereo not given): the outcome was inactive.
Consider `Clc1ccc(Sc2cc(Cl)c(Cl)cc2Cl)cc1`, for which the compound was called inactive.
Next, `Oc1cccc2ccccc12`: “inactive”; `CCCCCC[C@@H](O)C/C=C\CCCCCCCC(=O)O`: “inactive”.
Under `COC(OC)C(C)c1ccccc1` (stereo not given) stands “inactive”; under `CCO[Si](OCC)(OCC)c1ccccc1`, “inactive”; under `CCCCCCOC(=O)CCCCCCCC(=O)OCCCCCC`, “inactive”.
For the compound `O=C(OCc1ccccc1)c1ccccc1`, the compound was classed as inactive.
As to `CCCCCCCCCC/C=C/C1CC(=O)OC1=O` (stereo not given), the compound was classed as inactive.
`c1cc[c]([Bi]([c]2ccccc2)[c]2ccccc2)cc1`: the compound was classed as inactive.
Next, `C=C(C)C(=O)OCCCCCC`: “inactive”.
In the case of `CC/C=C\CC1=C(C)CCC1=O`, the compound was called inactive.
Under `C=C1CC[C@H]2C[C@@H]1C2(C)C` stands “inactive”; under `Brc1ccc(Oc2ccc(Br)cc2)cc1`, “inactive”; under `CCCCCCCCCCCCCCCCCC[N+](C)(C)C`, “inactive”.
With `CCCc1c(OCCCCc2nn[nH]n2)ccc(C(C)=O)c1O`, the call was inactive.
`O=C(C1CCCCC1)N1CC(=O)N2CCc3ccccc3C2C1` (stereo not given): the call was inactive.
Consider `O=[N+]([O-])c1ccccc1C(F)(F)F`, for which the outcome was inactive.
Under `Nc1ccc(S(=O)(=O)Nc2cnc3ccccc3n2)cc1` stands “inactive”; under `[O-][n+]1ccc(Cl)cc1`, “inactive”.
Under `O=C1NC(=O)[C@@H]2CC=CC[C@H]12` stands “inactive”; under `CC1=NN(c2cc(Cl)c(S(=O)(=O)O)cc2Cl)C(=O)C1N=Nc1ccc(S(=O)(=O)O)cc1` (stereo not given), “inactive”; under `c1cc(N(CC2CO2)CC2CO2)ccc1Cc1ccc(N(CC2CO2)CC2CO2)cc1` (stereo not given), “inactive”.
Under `CCCCNC(N)=O` stands “inactive”; under `CC(C)(Oc1ccc(Cl)cc1)C(=O)O`, “inactive”.
